Measurements from PubChem BioAssay (NCI).
Values joined by “and” are separate entries in the source; they are usually repeats but may differ in a detail not shown here. Equal values may be shown once. The panel holds about 79,000 compounds, 15% with a hit somewhere; the sample as a whole holds those more often. Some structures have more than one record in an assay (separate samples or runs), and their calls can disagree. Active and inactive are the calls of the source. Rule as the data show it: active = growth inhibition above about 70%; inactive = the rest.

Assay: NCI Yeast Anticancer Drug Screen. Data for the mlh1 rad18 strain (AID 175)
Settings: S. cerevisiae mlh1 rad18 strain growth inhibition; at 50.0 µM (retest, dose inferred, filed as 5.0); stronger effect = higher value
Outline: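 Yeast w/ defined DNA-repair lesions; compound exposure; growth vs vehicle controls → % inhibition.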
For `COC(COC(N)=O)C1=C(N2CC2)C(=O)C(C)=C(N2CC2)C1=O` (stereo not drawn), the growth inhibition was 97% (active). In the case of `Cc1nc(Cl)c(CBr)c(Cl)n1`, the growth inhibition is reported as 99% (active). In the case of `O=C(O)c1ccccc1.[Ag]`, the growth inhibition is reported as 99% (active) and 100% (active). With `CC(=O)[O-].O=C([CH-]C(=O)c1ccccc1)c1ccccc1.O=C([CH-]C(=O)c1ccccc1)c1ccccc1.[Sm+3]` the growth inhibition was 44% (inactive). With `CC(C)(Br)C(=O)C(Br)Br` the growth inhibition was 98% (active). With `C=C[C@H]1CN2CC[C@H]1C[C@@H]2[C@@H](O)c1ccnc2ccccc12` the growth inhibition was 8% (inactive). In the case of `O=c1c2ccccc2[se]n1-c1cccnc1`, the growth inhibition is reported as 89% (active). For `[Pt].c1ccc(P(CCP(c2ccccc2)c2ccccc2)CCP(c2ccccc2)c2ccccc2)cc1`, the growth inhibition was 92% (active). For `CC12CCC(C1)C(C)(C)C2OC(=O)c1ccccc1N` (stereo not drawn), the growth inhibition was 82% (active). For `OC1(c2ccccc2)CC2CCC(C1)N2CCCC(O)(c1ccccc1)c1ccccc1` (stereo not drawn), the growth inhibition was 26% (inactive). For `ClC1=C(Cl)C(Cl)(Cl)SS1`, the growth inhibition was 99% (active). With `COC(=O)C(F)C(Br)C(=O)OC` (stereo not drawn) the growth inhibition was 98% (active). In the case of `c1ccc2c(NCCCCCCNc3c4ccccc4nc4ccccc34)c3ccccc3nc2c1`, the growth inhibition is reported as 83% (active). With `c1ccc2c(NCCCCCCCCNc3c4ccccc4nc4ccccc34)c3ccccc3nc2c1` the growth inhibition was 97% (active). For `CN(Cc1ccccc1)CC(O)c1ccc(Cl)cc1` (stereo not drawn), the growth inhibition was 34% (inactive). In the case of `Br[C](Br)(Br)[Hg][c]1ccccc1`, the growth inhibition is reported as 98% (active). With `Cc1cc(N=Nc2ccccc2C)ccc1N` the growth inhibition was 38% (inactive) and 97% (active). With `C/C(=N\N=C(/[Se])N1CC2CCC(CC2)C1)c1ccccn1` the growth inhibition was 84% (active).
